PubChem BioAssay (Tox21)
“And” between values parts separate entries of the source, which are not always exact repeats. Equal entries are not always repeated. Results filed as inconclusive are left out. The source holds several records for some structures; these can differ, active in one and inactive in another. The source made the active and inactive calls. Calls follow the shape of the dose curve; as a rule, active = well fitted curve in the direction sought with a large enough effect in the repeat runs; inconclusive = weak or mixed curves; inactive = no such curve, though single readings can be large; an effect the other way counts as inactive or inconclusive.

Key:
[1] = qHTS assay to identify small molecule antagonists of the retinoid acid receptor (RAR) signaling pathway - cell viability counter screen (AID 1159551); also: nearly all actives have a fitted effect of over 35% in size
Procedure, shortened: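 Viability of C3RL4 cells is quantified from ATP by luminescence after 6 h treatment at 37 C with compounds and 1 uM retinol.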

[2] = qHTS assay to identify small molecule antagonists of the retinoic acid receptor (RAR) signaling pathway (AID 1159552; also: nearly all actives have a fitted effect of over 50% in size)
Procedure, shortened: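 Retinol signaling pathway inhibitors screened in C3RL4 RARE-luciferase reporter cells seeded overnight at 37 C, then compounds added with 1 uM (final) retinol as pathway substrate. After 6 hr at 37 C, luciferase luminescence read after 30 min at room temperature.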

[3] = qHTS assay to identify small molecule agonists of the retinoic acid receptor (RAR) signaling pathway (AID 1159553); settings: C3RL4 RARE luciferase reporter, agonist, 6 h; activation: at 73.3 µM (top of the series) unless noted
Procedure, shortened: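 Compounds dissolved in DMSO were pinned onto C3RL4 cells seeded the previous day, and plates were held 6 hr at 37 C. RARE-driven luciferase output was then read by luminescence.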

[4] = qHTS assay to identify small molecule antagonists of the estrogen related receptor (ERR) signaling pathway from Tox21 library - cell viability counter screen (AID 1224834); also: nearly all actives have a fitted effect of over 30% in size
Procedure, shortened: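 In this quantitative HTS format, ERR cells receive compounds in DMSO and are incubated for 17.5 h at 37 C. Live-cell protease activity is then detected with CellTiter-Fluor.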

[5] = target: Luciferin 4-monooxygenase (Photinus pyralis) (UniProt P08659); assay: qHTS assay to identify small molecule inhibitors of firefly luciferase (AID 1224835); also: nearly all actives have a fitted effect of over 25% in size
Sequence of Luciferin 4-monooxygenase (Photinus pyralis) (P08659 whole entry, looked up): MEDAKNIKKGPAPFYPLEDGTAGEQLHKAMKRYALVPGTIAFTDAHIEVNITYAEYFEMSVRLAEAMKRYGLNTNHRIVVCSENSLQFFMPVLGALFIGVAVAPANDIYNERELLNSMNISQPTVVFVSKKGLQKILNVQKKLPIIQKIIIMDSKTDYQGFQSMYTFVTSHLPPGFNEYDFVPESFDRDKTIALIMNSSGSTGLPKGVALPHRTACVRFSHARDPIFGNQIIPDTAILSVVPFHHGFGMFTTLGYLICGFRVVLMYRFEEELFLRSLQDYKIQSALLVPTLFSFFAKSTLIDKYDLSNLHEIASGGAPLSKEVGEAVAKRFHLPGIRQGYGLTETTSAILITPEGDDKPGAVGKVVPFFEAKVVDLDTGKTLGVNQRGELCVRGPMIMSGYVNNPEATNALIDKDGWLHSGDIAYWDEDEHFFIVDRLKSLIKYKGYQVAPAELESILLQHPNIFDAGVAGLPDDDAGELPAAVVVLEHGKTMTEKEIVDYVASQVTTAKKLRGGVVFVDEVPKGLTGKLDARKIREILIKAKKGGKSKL
Procedure, shortened: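 Quantitative HTS format; KM concentrations of both substrates. Purified P. pyralis FLuc activity quantified from luminescence images.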

[6] = qHTS assay to identify small molecule antagonists of the estrogen related receptor signaling pathway with the pleiotropic PPARgamma coactivator (PGC) cell viability counter screen (AID 1224822;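 also: viability read after 17.5 h compound exposure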)
Procedure, shortened: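 Viable cell signal (CellTiter-Fluor, 30 min, 37 C/5% CO2) was measured in PGC/ERR cells after a 17.5 h compound incubation.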
% is scaled to controls: 0 for no effect and ±100 for the full control effect; potency is read from the fitted curve at half-maximal effect.

CCCCC(CC)CN1CN(CC(CC)CCCC)CC(C)(N)C1 (stereo not given)
inactive: Potency [1] | Potency [2] | Potency [3] | Potency [4] | Potency [5]

Cc1cccc2cccnc12
inactive: Potency [1] | Potency [2] | Potency [3] | Potency [5]

COc1cc(/C=C/c2ccccc2)oc(=O)c1
active: Potency [3] 0.564 µM | Potency [5] 7.35 µM
inactive: Potency [1] | Potency [2]

Nc1ccc(C(=O)O)c(O)c1
inactive: Potency [1] | Potency [2] | Potency [3] | Potency [5]

COC(=O)c1ccccc1C
inactive: Potency [1] | Potency [2] | Potency [3] | Potency [4] | Potency [5]

CC(C)CCOC(=O)/C=C/c1ccccc1
inactive: Potency [1] | Potency [2]
active: Potency [3] 10.9 µM | Potency [5] 8 µM

O=C(O)c1ccc2cc(C(=O)O)ccc2c1
inactive: Potency [1] | Potency [2] | Potency [3] | Potency [5]

O=C(O)c1cc(=O)c2ccccc2o1
inactive: Potency [1] | Potency [2] | Potency [4]

Cc1ccc(N/N=c2\c(=O)cc/c(=N\Nc3ccc(S(=O)(=O)O)cc3)c2=O)c(C)c1
active: Potency [5] 28.3 µM
inactive: Potency [1] | Potency [2] | Potency [3]

O=C(O)O
inactive: activity change, negative = cytotoxicity [1] 2.76% [at 8.39 µM] | activity, negative = inhibition [2] -54.8% [at 8.39 µM] | viability change, negative = cytotoxic [4] -2.55% [at 8.39 µM]

C=C(CC)C(=O)c1ccc(OCC(=O)O)c(Cl)c1Cl
79.1 µM (active) and inactive: Potency [5]
active: Potency [2] 48.2 µM
inactive: Potency [1] | Potency [4]

CC(C)(C)c1ccc(C(O)CCCN2CCC(C(O)(c3ccccc3)c3ccccc3)CC2)cc1 (stereo not given)
inactive: Potency [1] | Potency [2] | Potency [5]
active: Potency [6] 22 µM | Potency [4] 11.9 µM

CCCCCCOC(=O)C(C)CC (stereo not given)
inactive: Potency [1] | Potency [2] | Potency [3] | Potency [4] | Potency [5]

O=[N+]([O-])c1ccc(O)cc1C(F)(F)F
active: Potency [4] 15.4 µM
inactive: Potency [1] | Potency [2]

CCCCCC/C=C\CCCCCCCC(=O)O
inactive: Potency [1] | Potency [2] | Potency [4]

C#CC1(O)CC[C@H]2[C@@H]3CCC4=CCCC[C@@H]4[C@H]3CC[C@@]21C (stereo not given in full)
inactive: Potency [3] | Potency [5]
active: Potency [1] 54.5 µM and 26.6 µM | Potency [2] 48.6 µM and 23.7 µM

CC(=O)OCC=C(C)C
inactive: Potency [1] | Potency [2] | Potency [3] | Potency [4] | Potency [5]

O[C@@H]([C@H](O)[C@H](O)CBr)[C@H](O)CBr
inactive: Potency [1] | Potency [2] | Potency [4] | Potency [5]

C#Cc1ccc(-c2ccccc2F)cc1
active: Potency [5] 30.9 µM
inactive: Potency [1] | Potency [2] | Potency [3]

Clc1nnc(Cl)c2ccccc12
inactive: Potency [1] | Potency [2] | Potency [3] | Potency [4] | Potency [5]

Nc1ccc(Oc2ccc(Cl)cc2)cc1
inactive: Potency [1] | Potency [2] | Potency [4]

CCC(CC)(CC(=O)Nc1cccc(/C=C/c2nc(C3CCC3)cs2)c1)C(=O)O
active: Potency [5] 2.75 µM
inactive: Potency [1] | Potency [2] | Potency [4]

Cc1c(C)c([N+](=O)[O-])c(C(C)(C)C)c([N+](=O)[O-])c1C
inactive: Potency [1] | Potency [2] | Potency [3] | Potency [4] | Potency [5]

CN(C)Cc1ccccc1O
inactive: Potency [1] | Potency [2] | Potency [4] | Potency [5]

CC(CCc1ccccc1)NCC(O)c1ccc(O)c(C(N)=O)c1 (stereo not given)
inactive: Potency [1] | Potency [2] | Potency [6] | Potency [5]

Cc1ccc(C)cc1
inactive: Potency [1] | Potency [2] | Potency [3] | Potency [4] | Potency [5]

CC(C)(c1cc(Br)c(OCC(Br)CBr)c(Br)c1)c1cc(Br)c(OCC(Br)CBr)c(Br)c1 (stereo not given)
inactive: Potency [1] | Potency [2] | Potency [3] | Potency [4] | Potency [5]

OC[C@@H](O)[C@@H](O)CO
inactive: Potency [1] | Potency [2] | Potency [3] | Potency [4] | Potency [5]

Cc1cc(-n2nc3ccc(Cl)cc3n2)c(O)c(C(C)(C)C)c1
inactive: Potency [1] | Potency [2] | Potency [3] | Potency [5]

COC1=C(OC)C(=O)C(CCCCCCCCCCO)=C(C)C1=O
inactive: Potency [1] | Potency [2] | Potency [3] | Potency [5]
active: Potency [4] 23.7 µM

CCCC[P+](C)(CCCC)CCCC
inactive: Potency [1] | Potency [2] | Potency [3] | Potency [5]

c1cnccn1
inactive: Potency [1] | Potency [2] | Potency [4]

COC(=O)c1ccccc1OC
inactive: Potency [1] | Potency [2] | Potency [3] | Potency [4] | Potency [5]

O=C1CCCCCCCCCCCCCCCO1
inactive: Potency [1] | Potency [2] | Potency [4]

CC(C)Cn1cnc2c(N)nc3ccccc3c21
inactive: activity change, negative = cytotoxicity [1] -0.222% [at 19 µM] | activity, negative = inhibition [2] 2.71% [at 19 µM] | Potency [3] | viability change, negative = cytotoxic [4] -3.99% [at 19 µM] | activity change, negative = inhibition [5] 5.54% [at 23.6 µM]

CCc1cccc(CC)c1NC(=O)CN(CC(=O)O)CC(=O)O
inactive: Potency [1] | Potency [2] | Potency [4] | Potency [5]

CCN(CCN)c1cccc(C)c1
inactive: Potency [1] | Potency [2] | Potency [3] | Potency [4] | Potency [5]

C=CCn1c(=O)n(CC=C)c(=O)n(CC=C)c1=O
inactive: Potency [1] | Potency [2] | Potency [3] | Potency [4] | Potency [5]
